# From paper PMC7862700, “An all-to-all approach to the identification of sequence-specific readers for epigenetic DNA modifications on cytosine”
# Tests used:
# Test in all cases: DAPPL (digital affinity profiling via proximity ligation, sequencing); 10 mM Tris-HCl pH 7.5, 50 mM NaCl, 1 mM DTT, 4% glycerol, room temperature, 30 min; GST-TFs on glutathione beads, 16-mer random dsDNA library, 0.1% formaldehyde crosslink after washing; high values mean tight binding
# Conditions in all cases: protein: recombinant; tags: N-terminal GST; dsDNA, one strand shown
# ETV2 = target: T1, ETV2 (Homo sapiens, UniProt O00321 1-342)
# T1 sequence: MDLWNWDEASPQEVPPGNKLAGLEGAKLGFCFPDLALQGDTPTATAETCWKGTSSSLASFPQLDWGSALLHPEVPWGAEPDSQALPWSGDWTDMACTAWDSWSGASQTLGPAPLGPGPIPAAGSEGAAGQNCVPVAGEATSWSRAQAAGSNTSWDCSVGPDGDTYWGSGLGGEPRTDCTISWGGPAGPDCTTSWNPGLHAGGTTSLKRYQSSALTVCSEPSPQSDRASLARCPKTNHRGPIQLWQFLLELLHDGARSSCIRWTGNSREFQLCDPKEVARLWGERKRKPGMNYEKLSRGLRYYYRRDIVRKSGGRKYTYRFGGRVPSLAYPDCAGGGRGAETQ
# How it was run: (§1)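 The binding signal reported is, for every hexamer, its read frequency for a factor over its read frequency for the tag-only sample. Reads came from pools of yeast-expressed, GST-fused human transcription factors on glutathione beads, barcoded with DNA and mixed with that sample, which were incubated with 200 nmole of a random double-stranded 16-mer DNA library in Tris/NaCl/DTT/glycerol buffer at room temperature for 30 min. After washing, the pools were crosslinked with 0.1% formaldehyde, proximity-ligated with BsaI/T4 ligase for 1 h at 37 °C, PCR-amplified and sequenced on an Illumina NextSeq500.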
# ELF3 = target: T2, ELF3 (Homo sapiens, UniProt P78545 1-371)
# T2 sequence: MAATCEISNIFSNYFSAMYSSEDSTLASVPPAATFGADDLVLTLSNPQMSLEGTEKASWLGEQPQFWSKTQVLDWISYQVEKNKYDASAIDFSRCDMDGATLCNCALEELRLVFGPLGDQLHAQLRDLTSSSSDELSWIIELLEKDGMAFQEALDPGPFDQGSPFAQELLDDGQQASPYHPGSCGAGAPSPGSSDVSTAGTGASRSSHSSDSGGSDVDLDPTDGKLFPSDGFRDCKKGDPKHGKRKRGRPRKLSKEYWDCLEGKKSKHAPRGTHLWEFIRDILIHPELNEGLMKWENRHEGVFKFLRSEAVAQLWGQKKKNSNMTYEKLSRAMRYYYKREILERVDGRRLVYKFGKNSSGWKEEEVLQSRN
# How it was run: as §1
# ETV1 = ETV1 (Homo sapiens, UniProt P50549 1-477)
# How it was run: as §1
# ERF = target: T3, ERF (Homo sapiens, UniProt P50548 1-548)
# T3 sequence: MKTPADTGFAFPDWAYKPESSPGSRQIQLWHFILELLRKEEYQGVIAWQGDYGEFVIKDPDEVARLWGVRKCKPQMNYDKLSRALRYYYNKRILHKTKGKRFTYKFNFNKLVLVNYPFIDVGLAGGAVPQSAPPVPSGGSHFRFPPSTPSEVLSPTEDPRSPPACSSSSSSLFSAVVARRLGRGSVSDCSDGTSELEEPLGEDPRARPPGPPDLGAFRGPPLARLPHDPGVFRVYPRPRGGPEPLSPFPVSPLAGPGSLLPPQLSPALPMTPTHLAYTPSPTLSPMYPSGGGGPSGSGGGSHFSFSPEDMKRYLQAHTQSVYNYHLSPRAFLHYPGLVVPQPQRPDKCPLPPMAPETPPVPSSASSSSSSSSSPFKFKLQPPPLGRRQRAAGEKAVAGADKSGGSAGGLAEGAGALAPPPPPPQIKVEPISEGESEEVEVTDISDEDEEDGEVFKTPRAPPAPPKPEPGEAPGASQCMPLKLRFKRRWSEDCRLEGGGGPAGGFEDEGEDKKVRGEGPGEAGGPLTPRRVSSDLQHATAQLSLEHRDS
# How it was run: as §1
# ETV3L = target: T4, ETV3L (Homo sapiens, UniProt Q6ZN32 1-361)
# T4 sequence: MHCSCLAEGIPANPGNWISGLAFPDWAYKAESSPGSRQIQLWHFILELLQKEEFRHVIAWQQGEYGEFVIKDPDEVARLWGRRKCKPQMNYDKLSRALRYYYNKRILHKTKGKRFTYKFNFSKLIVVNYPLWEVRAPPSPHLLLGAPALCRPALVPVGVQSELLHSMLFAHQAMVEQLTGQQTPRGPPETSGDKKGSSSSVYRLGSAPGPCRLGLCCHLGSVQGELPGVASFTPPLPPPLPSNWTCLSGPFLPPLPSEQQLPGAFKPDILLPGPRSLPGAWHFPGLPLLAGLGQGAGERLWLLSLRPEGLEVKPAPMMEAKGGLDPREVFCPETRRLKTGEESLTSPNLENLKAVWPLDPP
# How it was run: as §1
# ETS2 = target: T5, ETS2 (Homo sapiens, UniProt P15036 1-469)
# T5 sequence: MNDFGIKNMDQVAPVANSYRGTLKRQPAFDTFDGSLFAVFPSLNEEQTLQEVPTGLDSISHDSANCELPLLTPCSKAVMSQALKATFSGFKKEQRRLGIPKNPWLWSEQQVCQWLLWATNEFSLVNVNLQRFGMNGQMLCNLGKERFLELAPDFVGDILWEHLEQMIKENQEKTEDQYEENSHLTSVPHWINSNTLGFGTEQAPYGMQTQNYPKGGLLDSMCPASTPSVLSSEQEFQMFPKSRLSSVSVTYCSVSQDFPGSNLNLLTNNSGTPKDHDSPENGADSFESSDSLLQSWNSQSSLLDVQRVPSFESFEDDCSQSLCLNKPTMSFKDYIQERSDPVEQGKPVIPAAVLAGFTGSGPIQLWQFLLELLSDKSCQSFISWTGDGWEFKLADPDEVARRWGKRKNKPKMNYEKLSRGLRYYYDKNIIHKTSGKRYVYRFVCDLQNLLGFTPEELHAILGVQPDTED
# How it was run: as §1
# SPDEF = target: T6, SPDEF (Homo sapiens, UniProt O95238 1-335)
# T6 sequence: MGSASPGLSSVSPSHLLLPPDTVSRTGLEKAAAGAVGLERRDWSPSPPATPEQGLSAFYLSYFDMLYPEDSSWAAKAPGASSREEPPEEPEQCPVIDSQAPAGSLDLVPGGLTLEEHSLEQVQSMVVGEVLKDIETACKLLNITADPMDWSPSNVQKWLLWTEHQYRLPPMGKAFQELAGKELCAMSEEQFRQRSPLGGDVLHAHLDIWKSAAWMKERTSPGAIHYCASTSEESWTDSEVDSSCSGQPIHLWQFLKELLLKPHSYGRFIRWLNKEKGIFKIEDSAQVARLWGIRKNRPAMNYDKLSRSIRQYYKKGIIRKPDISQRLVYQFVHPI
# How it was run: as §1
# ETV7 = target: T7, ETV7 (Homo sapiens, UniProt Q9Y603 1-341)
# T7 sequence: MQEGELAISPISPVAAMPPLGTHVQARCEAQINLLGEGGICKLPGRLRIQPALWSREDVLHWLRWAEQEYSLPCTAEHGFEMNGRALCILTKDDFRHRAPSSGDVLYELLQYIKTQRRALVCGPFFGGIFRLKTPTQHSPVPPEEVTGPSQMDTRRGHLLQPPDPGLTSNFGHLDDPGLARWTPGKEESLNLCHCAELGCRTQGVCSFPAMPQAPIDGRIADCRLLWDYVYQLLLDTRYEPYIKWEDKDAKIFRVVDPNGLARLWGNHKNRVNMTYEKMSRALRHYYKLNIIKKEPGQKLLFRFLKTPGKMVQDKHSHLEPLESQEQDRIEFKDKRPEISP
# How it was run: as §1
# ETV3 = target: T8, ETV3 (Homo sapiens, UniProt P41162-2 1-143)
# T8 sequence: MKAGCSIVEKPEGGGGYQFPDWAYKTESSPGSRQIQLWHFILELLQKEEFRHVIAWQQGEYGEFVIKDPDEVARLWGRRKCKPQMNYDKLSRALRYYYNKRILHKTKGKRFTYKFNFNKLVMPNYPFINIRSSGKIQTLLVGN
# How it was run: as §1
# ETV6 = ETV6 (Homo sapiens, UniProt P41212 1-452)
# How it was run: as §1
# ETV6, sequence (P41212 whole entry): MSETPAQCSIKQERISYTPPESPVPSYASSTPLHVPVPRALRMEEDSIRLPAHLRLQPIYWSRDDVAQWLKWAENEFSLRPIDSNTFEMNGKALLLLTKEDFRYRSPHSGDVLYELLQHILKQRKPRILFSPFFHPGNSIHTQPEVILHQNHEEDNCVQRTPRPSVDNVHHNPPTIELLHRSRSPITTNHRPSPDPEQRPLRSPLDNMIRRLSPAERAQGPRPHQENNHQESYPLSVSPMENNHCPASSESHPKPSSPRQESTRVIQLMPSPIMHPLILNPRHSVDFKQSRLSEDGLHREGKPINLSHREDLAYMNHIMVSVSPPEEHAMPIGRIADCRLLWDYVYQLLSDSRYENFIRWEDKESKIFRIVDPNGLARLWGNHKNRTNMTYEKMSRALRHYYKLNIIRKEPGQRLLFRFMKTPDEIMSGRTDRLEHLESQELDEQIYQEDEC
# ETV1, sequence (P50549 whole entry): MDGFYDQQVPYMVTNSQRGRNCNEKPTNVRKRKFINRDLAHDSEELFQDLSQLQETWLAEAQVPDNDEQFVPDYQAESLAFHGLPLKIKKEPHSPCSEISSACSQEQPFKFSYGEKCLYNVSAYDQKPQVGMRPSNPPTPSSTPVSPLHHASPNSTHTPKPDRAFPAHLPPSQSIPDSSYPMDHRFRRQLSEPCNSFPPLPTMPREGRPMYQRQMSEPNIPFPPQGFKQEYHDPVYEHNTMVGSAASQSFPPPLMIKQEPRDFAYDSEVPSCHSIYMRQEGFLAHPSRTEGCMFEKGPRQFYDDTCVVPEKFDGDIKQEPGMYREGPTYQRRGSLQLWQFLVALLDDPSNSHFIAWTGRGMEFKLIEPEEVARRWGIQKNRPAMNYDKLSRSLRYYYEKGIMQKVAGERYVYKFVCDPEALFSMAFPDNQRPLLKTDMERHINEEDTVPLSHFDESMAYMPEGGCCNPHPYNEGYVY
sequence,measurement,setting,value
TCAAGT,binding signal,ETV2,"1.06 fold enrichment (6-mer frequency, TF over GST control)"
same,binding signal,ELF3,"1.13 fold enrichment (6-mer frequency, TF over GST control)"
same,binding signal,ETV1,"1.15 fold enrichment (6-mer frequency, TF over GST control)"
same,binding signal,ERF,"1.06 fold enrichment (6-mer frequency, TF over GST control)"
same,binding signal,ETV3L,"1.12 fold enrichment (6-mer frequency, TF over GST control)"
same,binding signal,ETS2,"1.09 fold enrichment (6-mer frequency, TF over GST control)"
same,binding signal,SPDEF,"1.17 fold enrichment (6-mer frequency, TF over GST control)"
same,binding signal,ETV7,"1.03 fold enrichment (6-mer frequency, TF over GST control)"
same,binding signal,ETV3,"1.1 fold enrichment (6-mer frequency, TF over GST control)"
same,binding signal,ETV6,"1.07 fold enrichment (6-mer frequency, TF over GST control)"
